Test results from PubChem BioAssay (NCATS).
Records with an inconclusive call do not appear. Values without a mark were called inactive. Active and inactive are the calls of the source. Calls follow the shape of the dose curve; as a rule, active = well fitted cell-killing curve with a large enough effect; inconclusive = small, poorly fitted or top-dose-only effect, or effect the other way; inactive = no such curve, though single readings can be large or run the other way.

Key:
[1] = Viability qHTS for spleen associated tyrosine kinase inhibitor (SYKi) naive MV4-11 cells (AID 1963823); also: nearly all actives have a fitted effect of over 40% in size
In short: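 In this viability screen, compounds acted on SYK inhibitor naive MV4-11 cells for three days (72 hr, 37 C). Remaining viable cells were measured by CellTiter-Glo luminescence following a 10 min room-temperature development.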

[2] = Viability qHTS for spleen associated tyrosine kinase inhibitor (SYKi) drug resistant MV4-11 cells (AID 1963824); also: nearly all actives have a fitted effect of over 35% in size
In short: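 SYK inhibitor-resistant MV4-11 AML cells, 500 per well, added to predispensed compounds and incubated 72 hr at 37 C, 5% CO2. Viability measured by CellTiter-Glo luminescence after 10 min at room temperature.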
Potency is read from the fitted curve at half-maximal effect.

| SMILES | Potency [1] | Potency [2] | viability (% of control) [1] | viability, % of control [2] |
| --- | --- | --- | --- | --- |
| CC[C@@H]1C[C@H]2CC[C@H](O2)[C@H](C)C(=O)O[C@@H](C)C[C@@H]2CC[C@@H](O2)[C@@H](C)C(=O)O[C@H](C)C[C@H]2CC[C@H](O2)[C@H](C)C(=O)O[C@@H](C)C[C@@H]2CC[C@@H](O2)[C@@H](C)C(=O)O1 | 0.0343 µM (active) | 0.0385 µM (active) |  |  |
| C1=C2CCCN[C@H]2[C@@H]2C[C@H]1[C@H]1CCCCN1C2 | inactive | inactive |  |  |
| Fc1cc(F)c2c(c1)[C@H]1C=CC[C@H]1C(c1cccnc1)N2 (some centres not stated) | 2.91 µM (active) | 3.66 µM (active) |  |  |
| COc1cccc(NCC(F)Cn2c3ccc(Br)cc3c3cc(Br)ccc32)c1 (configuration not stated) | 2.06 µM (active) | 2.06 µM (active) |  |  |
| C[C@@H]1C(=O)O[C@H]2[C@H](O)[C@@]34[C@@H]5OC(=O)[C@@]3(O[C@@H]3OC(=O)[C@@H](O)[C@@]34[C@H](C(C)(C)C)[C@H]5O)[C@@]12O | inactive | inactive |  |  |
| C/C=C(\C)C(=O)OC1C(C)OC(OC2C(C)OC(OC3CCC4(C)C(=CCC5C4CCC4(C)C(C(C)OC6OC(COC7OC(CO)C(O)C(O)C7O)C(O)C(O)C6O)CCC54O)C3)CC2OC)C(O)C1OC (configuration not stated) |  |  | 78.5% [at 9.25 µM] | 105% [at 9.25 µM] |
| C[C@@]1(CO)[C@H](O)CC[C@@]2(C)[C@H]1CC[C@H]1C[C@@H]3C[C@@]12CC[C@]3(O)CO | 1.01 µM (active) | 1.01 µM (active) |  |  |
| Cc1ccc2c(c1)[C@H]1CN(C)CC[C@H]1N2C(=O)CSc1nnnn1-c1ccc(Cl)cc1 | inactive | inactive |  |  |
| Cc1c(N2C(=O)[C@@H]3[C@H](O)CCN3C2=O)ccc(C#N)c1Cl | inactive | inactive |  |  |
| CN[C@H]1[C@H](O)[C@H](O[C@@H]2[C@@H](O)[C@H](O[C@H]3O[C@H]([C@H](C)O)[C@@H](O)[C@H](O)[C@H]3N)[C@@H](N)C[C@H]2N)OC[C@@]1(C)O | inactive | inactive |  |  |
| CC1=CC(=O)[C@@H](O)[C@@]2(C)C1C[C@H]1OC(=O)[C@H](O)[C@@]3(O)[C@@H](C)[C@@H](O)[C@H](O)C2[C@@]13C (some centres not stated) | 2.02 µM (active) | 1.8 µM (active) |  |  |
| C=C1C[C@]2(O)[C@@]3(C)CCC(=O)C(C)(C)C3=C(O)C(=O)[C@@]2(C)[C@@H]2C(=O)O[C@@](C)(C(=O)OC)C(=O)[C@@]12C | inactive | inactive |  |  |
| COC1CC(OC2CCC3(C)C(=CCC4C3CCC3(C)C(C(C)OC5OC(COC6OC(CO)C(O)C(O)C6O)C(O)C(O)C5O)CCC43O)C2)OC(C)C1OC1OC(C)C(O)C(OC)C1O (configuration not stated) |  |  | 91.8% [at 9.25 µM] | 87.9% [at 9.25 µM] |
| Clc1ccc([C@]23CNC[C@H]2C3)cc1Cl | inactive | inactive |  |  |
| Nc1ccn(C[C@@H](CO)OCP(=O)(O)O)c(=O)n1 |  |  | 57.6% [at 9.25 µM] | 69.1% [at 9.25 µM] |
| CC(=O)OC12C(O)C(C)C3(O)C4C=C(C)C(=O)C4CC(CO)=CC3C1C2(C)C (configuration not stated) | inactive | inactive |  |  |
| COC1CC(OC2CCC3(C=O)C(CCC4C3CCC3(C)C(C5=CC(=O)OC5)CCC43O)C2)OC(C)C1OC1OC(CO)C(O)C(O)C1O (configuration not stated) | 0.0862 µM (active) | 0.0544 µM (active) |  |  |
| CCC(C)/C=C(C)/C=C/C1=CC2=C(Cl)C(=O)C(C)(OC(C)=O)C(=O)C2=CO1 (configuration not stated) | inactive | 8.05 µM (active) |  |  |
| CC[C@H](C)[C@@H]([C@@H](CC(=O)N1CCC[C@H]1[C@H](OC)[C@@H](C)C(=O)N[C@@H](Cc1ccccc1)c1nccs1)OC)N(C)C(=O)[C@@H](NC(=O)C(C)(C)N)C(C)C | inactive | inactive |  |  |
| COC1CC(OC2CCC3(C)C(CCC4C3CCC3(C)C(C5=CC(=O)OC5)C(OC(C)=O)CC43O)C2)OC(C)C1OC1OC(CO)C(O)C(O)C1O (configuration not stated) | 0.769 µM (active) | 0.485 µM (active) |  |  |
| CC[C@@H]1C[C@H]2CC[C@H](O2)[C@H](C)C(=O)O[C@@H](C)C[C@@H]2CC[C@@H](O2)[C@@H](C)C(=O)O[C@H](CC)C[C@H]2CC[C@H](O2)[C@H](C)C(=O)O[C@@H](C)C[C@@H]2CC[C@@H](O2)[C@@H](C)C(=O)O1 | 0.0306 µM (active) | 0.0193 µM (active) |  |  |
| C=C1C(=O)O[C@@H]2[C@H]3C(=C)[C@@H](O)C[C@H]3C(=C)C[C@@H](O)[C@@H]12 | 3.66 µM (active) | 3.66 µM (active) |  |  |
| C[C@@H]1Cc2c(Cl)cc(C(=O)N[C@@H](Cc3ccccc3)C(=O)O)c(O)c2C(=O)O1 | 0.718 µM (active) | 0.286 µM (active) |  |  |
| CN(C)[C@@H]1C(=O)C(C(N)=O)=C(O)[C@@]2(O)C(=O)C3=C(O)c4c(O)ccc(Cl)c4[C@@](C)(O)C3C[C@@H]12 (some centres not stated) | inactive | inactive |  |  |
| CCc1[nH]c2ccc(OC)cc2c1CCN(C)C | 10.3 µM (active) | inactive |  |  |
| NNc1ccccc1 | inactive | inactive |  |  |
